Here are results for 29 compounds from ChEMBL document CHEMBL4513139, “CO-ADD screening of University of Strathclyde (UK) compounds”.

Each structure is given as a SMILES string. Potency and affinity values are given separately.

In the first test the test system is Staphylococcus aureus. Particulars: Concentration 32 ug.mL-1; ASSAY_TEST Inhibition of Bacterial Growth; detection method Absorption (OD600); MEDIA CAMHB; plate type 384well; NBS; CORNING #3640; time 18 hr.
A word on the Inhibition: it is the change of the read-out against control, counted positive when it falls. Turning to `COCCOC1CCN(C(=O)c2cc(NC(=O)c3cc(NC(=O)c4ccc(/C=C/c5cnc6ccccc6c5)cc4)cn3C)cn2C)CC1`, the Inhibition turned out to be 5.5%.
On to `CCOC(=O)c1cc(NC(=O)c2cc(NC(=O)c3nc(N)sc3C(C)C)cn2C)cn1C`, for which the Inhibition is on record as 29.56%.
`Cc1ncc(Cn2cc(CC(N)C(=O)O)nn2)c(N)n1.Cl` (stereo not drawn): the Inhibition is -6.04%.
In the case of `CN(C)CCCNC(=O)c1cc(NC(=O)c2cc(NC(=O)c3ccc(C(=O)O)cc3)cn2C)cn1C.O=C(O)C(F)(F)F`, the Inhibition is 10.82%.
As to `CC(C)c1sc(N)nc1C(=O)Nc1cc(C(=O)NCCN2CCOCC2)n(C)c1.O=C(O)C(F)(F)F`, the Inhibition is listed as 4.82%.
Still for that read-out and setting: the result for `CC(=O)Nc1cc(C(=O)Nc2cc(C(=O)Nc3cc(C(=O)NCCCN(C)C)n(CCC(C)C)c3)n(C)c2)n(C)c1.O=C(O)C(F)(F)F` reads 9.82%; that for `Cc1ncc(CNc2cccc(F)c2)c(N)n1`, 13.69%; that for `COC(=O)CCC(=O)Nc1cc(C(=O)Nc2cc(C(=O)NCCN3CCOCC3)n(C)c2)n(C)c1.O=C(O)C(F)(F)F`, 3.68%.
Still for that read-out and setting: the result for `COc1cccc(C(=N)Nc2cc(C(=O)Nc3cc(C(=O)Nc4cc(C(=O)NCCCN(C)C)n(C)c4)n(C)c3)n(C)c2)c1.O=C(O)C(F)(F)F.O=C(O)C(F)(F)F` reads -1.63%; that for `Cc1ncc(Cn2cc(CCCO)nn2)c(N)n1`, 13.2%; that for `COC(=O)c1ccc(C(=O)Nc2cc(C(=O)Nc3cc(C(=O)NCCN4CCOCC4)n(C)c3)n(C)c2)cc1.O=C(O)C(F)(F)F`, 12.57%.
The same measure, in the same setting: the result for `Cc1ncc(Cn2cc(CCC(=O)O)nn2)c(N)n1.O=C(O)C(F)(F)F` reads 15.37%.
Take `CC(C)CCc1sc(NC(=O)c2cc(NC(=O)c3ccc(/C=C/c4cc5ccccc5nc4Cl)cc3)cn2C)nc1C(=O)NCCN1CCOCC1.O=C(O)C(F)(F)F`: the Inhibition was determined as 1.02%.
Regarding `Cc1ncc(CNc2ccc(C(F)(F)F)cc2)c(N)n1`, the Inhibition is on record as -6.95%.
The same measure, in the same setting: next, `COc1cccc(/C=C/c2ccc(C(=O)Nc3cc(C(=O)Nc4cc(C(=O)NCCN(C)C)n(C)c4)n(C)c3)cc2)c1.O=C(O)C(F)(F)F`: 98.95%; `Cc1ncc(Cn2cc(CCO)nn2)c(N)n1`: 21.55%; `Cn1cc(NC(=O)c2cc(NC(=O)c3sc(N)nc3C(F)(F)F)cn2C)cc1C(=O)NCCN1CCOCC1.O=C(O)C(F)(F)F`: 12.04%.
Turning to `Cc1ncc(Cn2cc(CCCN)nn2)c(N)n1.Cl`, the Inhibition is recorded as 14.19%.
As to `CC(=O)N(C(C)=O)c1cc(C(=O)Nc2cc(C(=O)NCCC(=N)N)n(C)c2)n(C)c1.O=C(O)C(F)(F)F`, the Inhibition is given as 98.15%.
The same measure, in the same setting: next, `CC(C)CCn1cc(NC(=O)c2cc(NC(=O)c3cc(NC(=N)c4ccccc4)cn3C)cn2C)cc1C(=O)NCCCN(C)C.O=C(O)C(F)(F)F.O=C(O)C(F)(F)F`: 22.24%; `Cc1ncc(Cn2cc(CCCCO)nn2)c(N)n1`: 1.62%; `COc1ccc(/C=C(/C(=O)Nc2cc(C(=O)Nc3cc(C(=O)NCCCN(C)C)n(C)c3)n(C)c2)c2ccc(OC)cc2)cc1.O=C(O)C(F)(F)F`: 49.85%.
The same measure, in the same setting: next, `CC(C)CCc1sc(NC(=O)c2cc(NC(=O)c3cc(NC(=O)CCC(=O)O)cn3C)cn2C)nc1C(=O)NCCCN(C)C.O=C(O)C(F)(F)F`: 3.82%.
Still for that read-out and setting: the result for `CC(C)n1cc(NC(=O)c2cc(NC(=O)c3cc(NC=O)cn3C(C)C)cn2C)cc1C(=O)NCCCN(C)C.O=C(O)C(F)(F)F` reads 2.98%; that for `Cc1ncc(CNc2ccc(Cl)cc2)c(N)n1`, -1.15%; that for `COC(=O)c1ccc(C(=O)Nc2cc(C(=O)Nc3cc(C(=O)NCCCN(C)C)n(C)c3)n(C)c2)cc1.O=C(O)C(F)(F)F`, -1.58%.
`CN(C)CCCNC(=O)c1cc(NC(=O)c2cc(NC(=O)c3cc(NC(=N)N)cn3C)cn2C)cn1C.O=C(O)C(F)(F)F.O=C(O)C(F)(F)F`: the Inhibition was determined as 14.94%.
Still for that read-out and setting: the result for `Cn1cc(NC(=O)c2cc(NC(=O)c3cc(NC(=O)c4ccc(Cl)cc4Cl)cn3C)cn2C)cc1C(=O)NCCN1CCOCC1.O=C(O)C(F)(F)F` reads 45.87%; that for `COCCOC1CCN(C(=O)c2cc(NC(=O)c3cc(NC(=O)c4ccc(/C=C/c5ccc(OC)cc5)cc4)cn3C)cn2C)CC1.O=S(=O)(O)O`, 99.55%.

A further test concerns Escherichia coli. Particulars: Concentration 32 ug.mL-1; ASSAY_TEST Inhibition of Bacterial Growth; detection method Absorption (OD600); MEDIA CAMHB; plate type 384well; NBS; CORNING #3640; time 18 hr.
In the case of `COCCOC1CCN(C(=O)c2cc(NC(=O)c3cc(NC(=O)c4ccc(/C=C/c5cnc6ccccc6c5)cc4)cn3C)cn2C)CC1`, the Inhibition is 7.07%.
Turning to `CCOC(=O)c1cc(NC(=O)c2cc(NC(=O)c3nc(N)sc3C(C)C)cn2C)cn1C`, the Inhibition is -5.15%.
On to `Cc1ncc(Cn2cc(CC(N)C(=O)O)nn2)c(N)n1.Cl` (stereo not drawn), for which the Inhibition is given as -16.87%.
Same read-out and setting: the result for `CN(C)CCCNC(=O)c1cc(NC(=O)c2cc(NC(=O)c3ccc(C(=O)O)cc3)cn2C)cn1C.O=C(O)C(F)(F)F` reads -6.1%; that for `CC(C)c1sc(N)nc1C(=O)Nc1cc(C(=O)NCCN2CCOCC2)n(C)c1.O=C(O)C(F)(F)F`, -3.07%; that for `CC(=O)Nc1cc(C(=O)Nc2cc(C(=O)Nc3cc(C(=O)NCCCN(C)C)n(CCC(C)C)c3)n(C)c2)n(C)c1.O=C(O)C(F)(F)F`, -19.43%.
Same read-out and setting: next, `Cc1ncc(CNc2cccc(F)c2)c(N)n1`: 3.54%; `COC(=O)CCC(=O)Nc1cc(C(=O)Nc2cc(C(=O)NCCN3CCOCC3)n(C)c2)n(C)c1.O=C(O)C(F)(F)F`: -5.38%; `COc1cccc(C(=N)Nc2cc(C(=O)Nc3cc(C(=O)Nc4cc(C(=O)NCCCN(C)C)n(C)c4)n(C)c3)n(C)c2)c1.O=C(O)C(F)(F)F.O=C(O)C(F)(F)F`: -2.32%.
For the compound `Cc1ncc(Cn2cc(CCCO)nn2)c(N)n1`, the Inhibition is recorded as -17.2%.
With `COC(=O)c1ccc(C(=O)Nc2cc(C(=O)Nc3cc(C(=O)NCCN4CCOCC4)n(C)c3)n(C)c2)cc1.O=C(O)C(F)(F)F`, the Inhibition is reported as -5.56%.
As for `Cc1ncc(Cn2cc(CCC(=O)O)nn2)c(N)n1.O=C(O)C(F)(F)F`, the Inhibition is -17.36%.
Take `CC(C)CCc1sc(NC(=O)c2cc(NC(=O)c3ccc(/C=C/c4cc5ccccc5nc4Cl)cc3)cn2C)nc1C(=O)NCCN1CCOCC1.O=C(O)C(F)(F)F`: the Inhibition is -19.26%.
`Cc1ncc(CNc2ccc(C(F)(F)F)cc2)c(N)n1`: the Inhibition is on record as -11.04%.
With `COc1cccc(/C=C/c2ccc(C(=O)Nc3cc(C(=O)Nc4cc(C(=O)NCCN(C)C)n(C)c4)n(C)c3)cc2)c1.O=C(O)C(F)(F)F`, the Inhibition is 88.16%.
The same measure, in the same setting: next, `Cc1ncc(Cn2cc(CCO)nn2)c(N)n1`: -15.62%; `Cn1cc(NC(=O)c2cc(NC(=O)c3sc(N)nc3C(F)(F)F)cn2C)cc1C(=O)NCCN1CCOCC1.O=C(O)C(F)(F)F`: -24.64%.
In the case of `Cc1ncc(Cn2cc(CCCN)nn2)c(N)n1.Cl`, the Inhibition is reported as -28.01%.
Still for that read-out and setting: next, `CC(=O)N(C(C)=O)c1cc(C(=O)Nc2cc(C(=O)NCCC(=N)N)n(C)c2)n(C)c1.O=C(O)C(F)(F)F`: 6.79%; `CC(C)CCn1cc(NC(=O)c2cc(NC(=O)c3cc(NC(=N)c4ccccc4)cn3C)cn2C)cc1C(=O)NCCCN(C)C.O=C(O)C(F)(F)F.O=C(O)C(F)(F)F`: -19.15%; `Cc1ncc(Cn2cc(CCCCO)nn2)c(N)n1`: -20.02%.
Regarding `COc1ccc(/C=C(/C(=O)Nc2cc(C(=O)Nc3cc(C(=O)NCCCN(C)C)n(C)c3)n(C)c2)c2ccc(OC)cc2)cc1.O=C(O)C(F)(F)F`, the Inhibition is on record as -8.57%.
On the same count and under the same terms, next, `CC(C)CCc1sc(NC(=O)c2cc(NC(=O)c3cc(NC(=O)CCC(=O)O)cn3C)cn2C)nc1C(=O)NCCCN(C)C.O=C(O)C(F)(F)F`: -16.63%; `CC(C)n1cc(NC(=O)c2cc(NC(=O)c3cc(NC=O)cn3C(C)C)cn2C)cc1C(=O)NCCCN(C)C.O=C(O)C(F)(F)F`: -12.14%.
For `Cc1ncc(CNc2ccc(Cl)cc2)c(N)n1`, the Inhibition was found to be 2.07%.
On to `COC(=O)c1ccc(C(=O)Nc2cc(C(=O)Nc3cc(C(=O)NCCCN(C)C)n(C)c3)n(C)c2)cc1.O=C(O)C(F)(F)F`, for which the Inhibition is -9.36%.
Still for that read-out and setting: the result for `CN(C)CCCNC(=O)c1cc(NC(=O)c2cc(NC(=O)c3cc(NC(=N)N)cn3C)cn2C)cn1C.O=C(O)C(F)(F)F.O=C(O)C(F)(F)F` reads -3.99%; that for `Cn1cc(NC(=O)c2cc(NC(=O)c3cc(NC(=O)c4ccc(Cl)cc4Cl)cn3C)cn2C)cc1C(=O)NCCN1CCOCC1.O=C(O)C(F)(F)F`, -8.53%.
Regarding `COCCOC1CCN(C(=O)c2cc(NC(=O)c3cc(NC(=O)c4ccc(/C=C/c5ccc(OC)cc5)cc4)cn3C)cn2C)CC1.O=S(=O)(O)O`, the Inhibition is 96.85%.
